Experimental findings from paper PMC8384837, “Expanding the binding specificity for RNA recognition by a PUF domain” are described below.

Assay in all cases: yeast three-hybrid, YBZ-1, SC-Leu-His + 0.5 mM 3-AT, 4 days
Common to all, as to settings: tags: N-Gal4 AD-HA kept; label: inside an RPR1-promoter hybrid RNA with tandem MS2 sites; ssRNA

Experiment [1] addresses T1, PUM1 PUF domain R6-HFW (Homo sapiens, UniProt Q14671 828-1176, N1043H;Y1044F;Q1047W).
T1 sequence: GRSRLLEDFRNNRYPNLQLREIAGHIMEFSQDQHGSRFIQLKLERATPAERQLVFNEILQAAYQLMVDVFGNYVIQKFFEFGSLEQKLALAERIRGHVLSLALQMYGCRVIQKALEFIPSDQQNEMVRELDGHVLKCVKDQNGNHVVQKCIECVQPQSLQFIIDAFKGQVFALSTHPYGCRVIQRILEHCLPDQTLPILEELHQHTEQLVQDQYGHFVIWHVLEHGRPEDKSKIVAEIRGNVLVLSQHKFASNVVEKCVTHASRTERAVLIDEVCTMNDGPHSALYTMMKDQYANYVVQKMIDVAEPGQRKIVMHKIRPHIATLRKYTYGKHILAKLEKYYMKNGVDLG
The procedure, abridged:
(§1)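 Repeat regions from input (SC-Leu) and selection (SC-Leu-His + 0.5 mM 3-AT) plates were PCR-amplified and Illumina-sequenced after four days of growth. The cells were strain YBZ-1 with a LexA–MS2 coat fusion and a HIS3 reporter, co-expressing Pumilio-1 PUF domain libraries and matching RNA elements from a centromeric plasmid. The interaction score is the log change in variant frequency from input to selection, taken in log2 with a pseudocount of 1 for absent variants.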

Experiment [2] has as its target PUM1 PUF domain R8-LRR (Homo sapiens, UniProt Q14671 828-1176, N1122L;Y1123R;Q1126R). The method in brief: as §1
The target of experiment [3] is T2, PUM1 PUF domain R6-RHG (Homo sapiens, UniProt Q14671 828-1176, N1043R;Y1044H;Q1047G).
T2 sequence: T1 sequence with H216R, F217H, W220G
The procedure, abridged:
as §1

Experiment [4] deals with PUM1 PUF domain R1-RTE (Homo sapiens, UniProt Q14671 828-1176, S863R;R864T;Q867E). The method in brief:
as §1

Experiment [5] concerns the target PUM1 PUF domain R8-RPR (Homo sapiens, UniProt Q14671 828-1176, N1122R;Y1123P;Q1126R). The method in brief:
as §1

The target of experiment [6] is PUM1 PUF domain R8-GYK (Homo sapiens, UniProt Q14671 828-1176, N1122G;Q1126K). The procedure, abridged: as §1
Experiment [7] concerns the target PUM1 PUF domain R4-VWK (Homo sapiens, UniProt Q14671 828-1176, N971V;H972W;Q975K). The method in brief: as §1
Experiment [8] deals with T3, PUM1 PUF domain R6-SWH (Homo sapiens, UniProt Q14671 828-1176, N1043S;Y1044W;Q1047H).
T3 sequence: T1 sequence with H216S, F217W, W220H
The procedure, abridged: as §1

Experiment [9] concerns the target PUM1 PUF domain R5-WWA (Homo sapiens, UniProt Q14671 828-1176, C1007W;R1008W;Q1011A). The procedure, abridged: as §1
For experiment [10], the target named is PUM1 PUF domain R2-LWM (Homo sapiens, UniProt Q14671 828-1176, N899L;Y900W;Q903M). The procedure, abridged: as §1

Positions count from the first letter of the chain named.

Regarding “GGCUAGAACUAGUGGAUCCCCCGGCGCCCGGCGGCUCGAGCCCGGGUAAGUGUAAAUAGUCUGCAUGCCGCCGGGCGCCAUGCCUGCAGGUCGACUCUAGAAAACAUG”, the binding signal in experiment [1] was 3.2 log2 enrichment (interaction score); in experiment [2], 2.35 log2 enrichment (interaction score); in [3], 2.33 log2 enrichment (interaction score). Take “GGCUAGAACUAGUGGAUCCCCCGGCGCCCGGCGGCUCGAGCCCGGGUAAGUGUAAAUUGUCUGCAUGCCGCCGGGCGCCAUGCCUGCAGGUCGACUCUAGAAAACAUG”: the binding signal in experiment [4] is 2.65 log2 enrichment (interaction score). On the same count and under the same terms, the result for “GGCUAGAACUAGUGGAUCCCCCGGCGCCCGGCGGCUCGAGCCCGGGUAAGUGUAAAUGGUCUGCAUGCCGCCGGGCGCCAUGCCUGCAGGUCGACUCUAGAAAACAUG” reads 0.93 log2 enrichment (interaction score). As for “GGCUAGAACUAGUGGAUCCCCCGGCGCCCGGCGGCUCGAGCCCGGGUAAGCGUAAAUAGUCUGCAUGCCGCCGGGCGCCAUGCCUGCAGGUCGACUCUAGAAAACAUG”, the binding signal in experiment [2] is 3.25 log2 enrichment (interaction score); in [5], 2.38 log2 enrichment (interaction score); in experiment [6], 4.76 log2 enrichment (interaction score). “GGCUAGAACUAGUGGAUCCCCCGGCGCCCGGCGGCUCGAGCCCGGGUAAGUGUACAUAGUCUGCAUGCCGCCGGGCGCCAUGCCUGCAGGUCGACUCUAGAAAACAUG”: in [7], the binding signal was 5.63 log2 enrichment (interaction score). For the sequence “GGCUAGAACUAGUGGAUCCCCCGGCGCCCGGCGGCUCGAGCCCGGGUAAGUGAAAAUAGUCUGCAUGCCGCCGGGCGCCAUGCCUGCAGGUCGACUCUAGAAAACAUG”, in [8], the binding signal is 2.64 log2 enrichment (interaction score). In the case of “GGCUAGAACUAGUGGAUCCCCCGGCGCCCGGCGGCUCGAGCCCGGGUAAGUGUGAAUAGUCUGCAUGCCGCCGGGCGCCAUGCCUGCAGGUCGACUCUAGAAAACAUG”, the binding signal in experiment [9] was 2.58 log2 enrichment (interaction score). As for “GGCUAGAACUAGUGGAUCCCCCGGCGCCCGGCGGCUCGAGCCCGGGUAAGUGUAAAAAGUCUGCAUGCCGCCGGGCGCCAUGCCUGCAGGUCGACUCUAGAAAACAUG”, the binding signal in [10] is 7 log2 enrichment (interaction score).
